# Pin1 inhibitor = inhibitors of human Pin1; Pin1 FP peptide displacement, HiFluor488, 10 min; 390,000 compounds, 0.009% hits; Potency, µM (doses to about 115 µM), without a hit: top-dose activity, negative = inhibition, usual class: inhibitors; Q13526; active = well fitted inhibition curve with a large enough effect in the polarisation, with a control signal flat, not every such curve was filed as active; inconclusive = small, poorly fitted or top-dose-only effect, or effect the other way, or a change in a side signal; inactive = no such curve, though single readings can be large or run the other way; the % refers to the polarisation; also: % is scaled to controls: 0 for no effect and ±100 for the full control effect
# Target sequence (Q13526 whole entry, looked up): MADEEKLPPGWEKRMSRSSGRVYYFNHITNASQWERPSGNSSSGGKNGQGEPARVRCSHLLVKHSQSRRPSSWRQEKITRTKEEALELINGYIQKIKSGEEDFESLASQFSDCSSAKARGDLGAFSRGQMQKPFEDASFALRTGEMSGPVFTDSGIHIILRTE
# PKM2 activator = activators of human pyruvate kinase M2; 260,000 compounds, 0.34% hits; purified PKM2, Kinase-Glo ATP luminescence, activation; response scale: 0% is enzyme alone, no compound; P14618; Potency, µM (doses to about 57.5 µM), inactives show top-dose activation, usual class: activators; also: % is scaled to controls: 0 for no effect and ±100 for the full control effect; nearly all actives have a fitted effect of over 55% in size
# Target sequence (P14618 whole entry, looked up): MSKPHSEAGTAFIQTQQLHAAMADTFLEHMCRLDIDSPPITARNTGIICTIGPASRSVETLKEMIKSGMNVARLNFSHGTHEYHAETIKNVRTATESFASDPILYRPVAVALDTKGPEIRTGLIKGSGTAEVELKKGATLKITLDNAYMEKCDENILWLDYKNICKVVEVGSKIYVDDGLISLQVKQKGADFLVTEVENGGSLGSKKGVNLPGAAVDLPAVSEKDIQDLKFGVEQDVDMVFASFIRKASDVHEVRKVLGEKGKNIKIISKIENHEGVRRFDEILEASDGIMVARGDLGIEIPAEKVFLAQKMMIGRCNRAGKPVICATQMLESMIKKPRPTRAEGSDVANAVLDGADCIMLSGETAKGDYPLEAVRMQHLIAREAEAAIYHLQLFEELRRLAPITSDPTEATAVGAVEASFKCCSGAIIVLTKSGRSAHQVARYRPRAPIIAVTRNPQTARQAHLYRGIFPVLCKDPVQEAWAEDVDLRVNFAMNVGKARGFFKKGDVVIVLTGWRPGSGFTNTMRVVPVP
#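 Kinase-Glo luminescence reports ATP generated from ADP (0.1 mM) and PEP (0.5 mM) by purified hPK-M2 after 1 h at room temperature, pH 7.2 imidazole buffer; intermediate enzyme activity allows detecting inhibitors and activators.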
# AT treatment = potential ataxia-telangiectasia treatment; Potency, µM (highest dose often 57.5 µM), inactives show at the top dose activation, actives largely listed as activators; 320,000 compounds, 0.19% hits; F2112 A-T fibroblasts, KAP-1 phosphorylation AlphaLISA; neocarzinostatin DNA damage 30 min before lysis; also: % of control where 0% means no effect; nearly all actives have a fitted effect of over 45% in size
#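 ATM-like activity read as KAP-1 phosphorylation via AlphaLISA donor/acceptor antibody pairs after lysis and 6 hr at 25C. Cells were ATM-null patient fibroblasts (F2112, hTERT), dosed 60 min, then exposed to the DSB inducer NCS for 30 min.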
# TSG101-PTAP inh = blocks PTAP/TSG101 interaction to inhibit HIV-1 budding; Q99816; Fluorescence polarization, FITC-PTAP peptide / Tsg101 binding; Potency, µM (doses to about 115 µM), without a hit: at the highest dose activity change, negative = inhibition, actives largely listed as inhibitors; 340,000 tested, under 10 active; AID 493005; active = well fitted inhibition curve with a large enough effect in the main read-out, with a control signal flat, not every such curve was filed as active; inconclusive = small, poorly fitted or top-dose-only effect, or effect the other way, or a change in a side signal; inactive = no such curve, though single readings can be large or run the other way; also: % of control where 0% means no effect
#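 Fluorescence anisotropy tracks displacement of a FITC-tagged PTAP peptide (50 nM) from the Tsg101 binding domain (10 uM), following a 20 min room-temperature incubation at pH 7.5.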
# Active calls of the source: *; u = inconclusive; x = not tested or not shown; [ ] = remark or other dose. In the library only some 0.39% were active in any assay of this set; here they are far more common. Unless noted, calls follow the shape of the dose curve; as a rule, active = well fitted activation curve with a large enough effect; inconclusive = small, poorly fitted or top-dose-only effect; inactive = no such curve, though single readings can be large or run the other way. Potency is read from the fitted curve at half-maximal effect.
SMILES,Pin1 inhibitor,PKM2 activator,AT treatment,TSG101-PTAP inh
CS(=O)(=O)Nc1cccc(C2=NN(S(=O)(=O)c3ccccc3)C(c3ccco3)C2)c1 (stereo not drawn),5%,22µM*,-3%,-2%
Cc1ccc(C(=O)NCc2nnc3c(C(F)(F)F)cc(Cl)cn23)o1,-4%,1%,-4%,-6%
CCN(C(=O)c1cc2c(=O)n3ccccc3nc2n1C)C1CCCCC1,-3%,x,u,-3%
COc1ccccc1-c1ccc(/C=C2/C=C(C)OC2=O)o1,u,13µM*,1%,3%
O=S(=O)(c1ccc2c(c1)OCCO2)C1CCC(S(=O)(=O)c2c(F)cccc2F)CC1 (stereo not drawn),-4%,x,-1%,-2%
CCOC(=O)C1=C(C)Nc2nnnn2C1c1cccc(OC)c1OC (stereo not drawn),-2%,16µM*,-1%,0%
O=S(=O)(NCC1CCC(NS(=O)(=O)c2c(F)cccc2F)CC1)c1ccc2c(c1)OCCO2 (stereo not drawn),-2%,x,12%,-3%
CCOC(=O)C1CCN(c2ncc(-c3ccc4c(c3)OCCCO4)s2)CC1,-2%,x,x,x
C=C1CCN([C@H](C(=O)OCc2ccc(C)cc2)C(C)C)S(=O)(=O)c2ccccc21,-3%,0%,40µM*,-3%
Cc1ccc(S(=O)(=O)N2CCN(C(=O)CCn3nc(C)c(C)c3C)CC2)cc1C,-2%,7.9µM*,5%,-5%
CCc1nnc(NS(=O)(=O)c2ccc(NC(=O)Nc3ccc(OC)cc3)cc2)s1,-3%,2%,7%,1%
Cc1cc(NC(=O)CSc2nnc(-c3ccoc3C)o2)no1,5%,16µM*,-1%,-6%
O=C(CCCc1c[nH]c2ccccc12)N1CCN(S(=O)(=O)c2cccs2)CC1,-4%,1.6µM*,-1%,0%
COCCSc1ccccc1C(=O)Nc1cc(C)on1,-5%,32µM*,-5%,-6%
O=C(NCCc1cccs1)C1CC(c2cccc(F)c2)=NO1 (stereo not drawn),1%,2%,40µM*,-7%
Cn1nnnc1Sc1ncnc2scc(-c3ccc(C(=O)OC(C)(C)C)cc3)c12,-1%,x,x,x
Cc1ccc(NS(=O)(=O)c2ccc3c(c2)CCO3)cc1C,-1%,x,x,x
COc1ccc(S(=O)(=O)N2CCN(C(=O)Cc3cccs3)CC2)cc1,0%,u,4%,-2%
N#Cc1nc(COc2ccccc2F)oc1NCc1ccc(F)cc1,20%,9%,32µM*,1%
COCCn1c(SCC(=O)Nc2ccccc2)nc2c1c(=O)[nH]c(=O)n2C,-3%,6.3µM*,3%,1%
O=C1S/C(=C\c2ccc(N3CCOCC3)o2)C(=O)N1Cc1c(F)cccc1Cl,u,2.5µM*,2%,u
O=C(c1ccc(F)cc1)C(CN1CCOCC1)c1ccccc1 (stereo not drawn),0%,1%,40µM*,-3%
CC1(C)OC(=O)C2(Cc3cc(C(F)(F)F)ccc3N3CCCCC32)C(=O)O1 (stereo not drawn),3%,x,x,x
O=C1CCCC2=C1C1(CCSC1)N=C(Nc1nc3ccccc3o1)N2 (stereo not drawn),1%,x,x,x
Cc1c(P(=S)(c2ccccc2)c2ccccc2)c2ccccc2n1C(=O)NCc1ccc(F)cc1,-2%,x,x,x
SMILES,Pin1 inhibitor,PKM2 activator,AT treatment,TSG101-PTAP inh
COc1cc(-c2ccc3ncnc(NCc4nc(C)cs4)c3c2)cc(OC)c1OC,-7%,x,x,x
Nc1ncc(-c2cccc(-c3nn4c(=O)cc(N5CCNCC5)nc4s3)c2)cn1,35%,x,x,x
Cc1ccc(N(C)S(=O)(=O)c2ccc3c(c2)CCC(=O)N3)cc1C,-9%,x,x,x
CCn1c(SCC(=O)Nc2ccccc2)nc2c1c(=O)n(C)c(=O)n2C,3%,7.9µM*,1%,2%
COc1cccc(C2c3c(ncn(-c4ccccc4Cl)c3=N)Oc3ccc4ccccc4c32)c1 (stereo not drawn),59%,x,x,x
CC(C)n1c(SCC(=O)Nc2ccccc2)nc2c1c(=O)[nH]c(=O)n2C,-1%,8.9µM*,0%,-3%
O=C(OCCNc1ncc(C(F)(F)F)cc1Cl)c1ccc(S(=O)(=O)N2CCOCC2)cc1,u,20µM*,2%,-2%
O=C1CCc2cc(S(=O)(=O)Nc3cccc(Cl)c3)ccc2N1,3%,x,x,x
C/C=C\C=C/C(=O)Nc1cccc(C2=NOC3(C2)C[C@H](C(N)=O)N(C(=O)CC)C3)c1 (stereo partly drawn),14%,13µM*,3%,1%
CC(=O)Nc1ccc(OC2=NS(=O)(=O)c3ccccc32)cc1,1%,x,x,x
Cc1ccc(CNc2ncnc3ccc(-c4ccc5c(c4)OCO5)cc23)o1,24%,x,x,x
O=C(Nc1ccc(Cl)cc1)c1csc(-c2ccccc2)n1,-4%,1%,18µM*,0%
CCc1nc(N2CCCCC2)c2oc3ccccc3c2n1,5%,1%,x,-4%
CSc1nc(N2CCOCC2)nc2ccc(C)cc12,2%,x,28µM*,-5%
Cc1nc(N2N=C(c3ccc(Cl)cc3)CC2c2ccco2)sc1C(=O)N(C)C (stereo not drawn),23%,-9%,32µM*,0%
CC(C)(C)OC(=O)Cc1nnc(C(C(=O)OCc2ccccc2)c2ccccc2)s1 (stereo not drawn),-2%,x,x,x
COc1ccc(C2C3=C(N=CN(CCN4CCOCC4)C3N)Oc3ccccc32)cc1OC (stereo not drawn),2%,x,x,x
CCC(C)NC(=O)c1cn(CCOC)c(=O)c2c1c1ccccc1n2C (stereo not drawn),-2%,x,8.9µM*,-1%
COc1ccc(S(=O)(=O)N2CCC(n3cnc4cc(C(F)(F)F)ccc43)CC2)cc1,0%,18%,-12%,-2%
O=[S+]([O-])(c1ccc2c(c1)OCCO2)N1CCN([S+](=O)([O-])c2c(F)cc(Br)cc2F)CC1,3%,x,x,x
COc1ccc(CN(Cc2ccccc2)C(=O)c2ccccc2N)cc1COc1ccc(NC(C)=O)cc1,-2%,x,x,x
O=C(c1ccccc1)C(CCC(CN1CCOCC1)C(=O)c1ccccc1)CN1CCOCC1 (stereo not drawn),1%,7%,35µM*,-3%
CCC(=O)NC(c1ccc(C)s1)c1cc(Cl)c2cccnc2c1O (stereo not drawn),4%,x,x,x
CNC(=O)c1nc(C)c(C2(C)CC(c3ccccc3)=NO2)s1 (stereo not drawn),4%,7%,0%,-1%

# Screens deposited in PubChem BioAssay by National Center for Advancing Translational Sciences (NCATS).
